Measurements published in PubChem BioAssay.
Activity calls are given as the source filed them.

Key:
Albumin (Bos taurus) = Albumin (Bos taurus) (UniProt P02769); experiment: compounds binding labelled BSA control protein – biochemical, small-molecule microarray, Alexa647 label, 635/667 nm fluorescence, artefact control for SMM control protein annotation, profiling panel (AID 1118); settings: BSA-A647 binding, fluorescence 635 nm, higher = more signal;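 further: score merges 667 nm emission intensity and signal-to-noise per printed compound spot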
Sequence of Albumin (Bos taurus) (P02769 whole entry, looked up): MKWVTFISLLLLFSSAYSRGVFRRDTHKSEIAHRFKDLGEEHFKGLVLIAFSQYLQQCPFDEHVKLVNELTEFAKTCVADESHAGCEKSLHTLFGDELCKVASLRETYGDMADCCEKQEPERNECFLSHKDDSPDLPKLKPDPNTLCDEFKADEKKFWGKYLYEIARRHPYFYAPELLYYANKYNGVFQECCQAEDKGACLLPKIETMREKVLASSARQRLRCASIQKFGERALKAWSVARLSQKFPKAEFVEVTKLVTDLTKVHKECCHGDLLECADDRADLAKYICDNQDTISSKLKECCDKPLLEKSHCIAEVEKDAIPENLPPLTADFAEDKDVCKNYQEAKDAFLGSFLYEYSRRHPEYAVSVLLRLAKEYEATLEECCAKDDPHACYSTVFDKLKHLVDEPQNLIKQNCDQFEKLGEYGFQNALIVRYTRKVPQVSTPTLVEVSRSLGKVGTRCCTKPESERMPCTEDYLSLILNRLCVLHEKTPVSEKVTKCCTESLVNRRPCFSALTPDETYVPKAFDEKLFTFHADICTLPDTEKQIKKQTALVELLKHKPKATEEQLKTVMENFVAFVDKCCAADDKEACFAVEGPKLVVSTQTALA

[1] = probe aXIP binding to arrayed compounds – biochemical, NeuroSMM set, 635/667 nm fluorescence, primary screen (AID 1119); settings: small-molecule microarray, higher = more signal, called active from +8 up or from −8 down;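 further: probe is the protein aXip251-270 applied at 1 µg/mL to compound-printed slides; binding of probe to printed compounds measured as 667 nm fluorescence plus signal to noise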
[2] = probe aNOTCH3 binding on compound microarray – biochemical, small-molecule microarray, 635/667 nm fluorescence, primary screen (AID 1120); settings: higher = more signal;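 further: probe is a biotin-tagged antibody raised against NOTCH3 rather than NOTCH3 protein; score merges spot fluorescence near 667 nm with spot signal to noise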
[3] = probe aNOTCH2 binding on compound microarray – biochemical, small-molecule microarray, 635/667 nm fluorescence, primary screen (AID 1121); settings: higher = more signal;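 further: score merges feature fluorescence read at 667 nm with its signal to noise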
[4] = target: Carbonic anhydrase 2 (Homo sapiens) (UniProt P00918); experiment: compounds binding carbonic anhydrase 2 – biochemical, small-molecule microarray, Alexa647-labelled CAII, profiling panel (AID 1122); settings: CAII-A647 binding fluorescence, higher = more signal
[5] = COS7 lysate on small-molecule microarray, probe aHis, 635 nm (AID 1123); settings: COS7 cell lysate, fluorescence, higher = more signal;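 further: z-score combines 667nm fluorescence intensity with signal-to-noise per printed compound spot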
[6] = probe aLAP1 signal on lysate-treated microarray – cell lysate, small-molecule microarray, COS7 lysate, primary screen (AID 1124); settings: probe aLAP1, fluorescence, higher = more signal;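 further: lysate comes from COS7 cells expressing LAP1 and is applied at 0.3 µg/mL; score merges spot fluorescence near 667 nm with signal-to-noise over triplicate slides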
Sam68 (KHDRBS1) = experiment: compounds binding KHDRBS1 protein – biochemical, small-molecule microarray, 635 nm fluorescence, primary screen (AID 1125); settings: higher = more signal;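 further: score merges 667 nm channel intensity with signal to noise over triplicate slides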
[7] = tested on: Chordin-like protein 2 (CHRDL2); experiment: compounds binding chordin-like 2 – biochemical, small-molecule microarray, 635 nm fluorescence, primary screen (AID 1126); settings: fluorescence 635 nm, higher = more signal;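 further: printed compound slides probed with Chrdl2 protein at 4 µg/mL for 1 h at 4 C; score merges 667 nm emission intensity with signal to noise over three replicate slides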
[8] = target: Concanavalin-A (Canavalia ensiformis) (UniProt P02866); experiment: compounds binding concanavalin A lectin – biochemical, small-molecule microarray, Alexa647 label, 635 nm, artefact control for SMM control protein annotation, primary screen (AID 1127); settings: ConA-A647 binding fluorescence, higher = more signal;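 further: z combines 667 nm emission intensity with signal-to-noise across three replicate slides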
Sequence of Concanavalin-A (Canavalia ensiformis) (P02866 whole entry, looked up): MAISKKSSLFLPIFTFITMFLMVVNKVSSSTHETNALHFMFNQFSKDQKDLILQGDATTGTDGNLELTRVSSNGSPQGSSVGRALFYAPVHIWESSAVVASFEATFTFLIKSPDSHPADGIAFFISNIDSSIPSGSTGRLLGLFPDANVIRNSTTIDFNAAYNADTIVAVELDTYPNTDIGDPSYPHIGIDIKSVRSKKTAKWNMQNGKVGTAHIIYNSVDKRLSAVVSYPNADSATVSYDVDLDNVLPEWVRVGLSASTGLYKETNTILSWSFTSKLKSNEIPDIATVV

[9] = compounds binding Alexa647 anti-His antibody – biochemical, small-molecule microarray, 635 nm fluorescence, artefact control for SMM control protein annotation, primary screen (AID 1128); settings: higher = more signal;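 further: score merges feature fluorescence with signal-to-noise for each printed compound spot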
[10] = tested on: Human papillomavirus type 1a E7 protein (residues 1-88); experiment: HPV1a E7 small-molecule binders, primary screen, biochemical, small-molecule microarray, residues 1-88, 635 nm (AID 1129); settings: small-molecule microarray binding, fluorescence 635 nm; higher = more signal
[11] = target: Focal adhesion kinase 1 (Homo sapiens) (UniProt Q05397); experiment: PTK2 protein binding on printed compound slides – biochemical, small-molecule microarray, 635/667 nm fluorescence, BSA, DTT, primary screen (AID 1130); settings: 635 nm fluorescence, higher = more signal;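 further: composite of spot emission at 667 nm and signal to noise over triplicate slides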
Sequence of Focal adhesion kinase 1 (Homo sapiens) (Q05397 whole entry, looked up): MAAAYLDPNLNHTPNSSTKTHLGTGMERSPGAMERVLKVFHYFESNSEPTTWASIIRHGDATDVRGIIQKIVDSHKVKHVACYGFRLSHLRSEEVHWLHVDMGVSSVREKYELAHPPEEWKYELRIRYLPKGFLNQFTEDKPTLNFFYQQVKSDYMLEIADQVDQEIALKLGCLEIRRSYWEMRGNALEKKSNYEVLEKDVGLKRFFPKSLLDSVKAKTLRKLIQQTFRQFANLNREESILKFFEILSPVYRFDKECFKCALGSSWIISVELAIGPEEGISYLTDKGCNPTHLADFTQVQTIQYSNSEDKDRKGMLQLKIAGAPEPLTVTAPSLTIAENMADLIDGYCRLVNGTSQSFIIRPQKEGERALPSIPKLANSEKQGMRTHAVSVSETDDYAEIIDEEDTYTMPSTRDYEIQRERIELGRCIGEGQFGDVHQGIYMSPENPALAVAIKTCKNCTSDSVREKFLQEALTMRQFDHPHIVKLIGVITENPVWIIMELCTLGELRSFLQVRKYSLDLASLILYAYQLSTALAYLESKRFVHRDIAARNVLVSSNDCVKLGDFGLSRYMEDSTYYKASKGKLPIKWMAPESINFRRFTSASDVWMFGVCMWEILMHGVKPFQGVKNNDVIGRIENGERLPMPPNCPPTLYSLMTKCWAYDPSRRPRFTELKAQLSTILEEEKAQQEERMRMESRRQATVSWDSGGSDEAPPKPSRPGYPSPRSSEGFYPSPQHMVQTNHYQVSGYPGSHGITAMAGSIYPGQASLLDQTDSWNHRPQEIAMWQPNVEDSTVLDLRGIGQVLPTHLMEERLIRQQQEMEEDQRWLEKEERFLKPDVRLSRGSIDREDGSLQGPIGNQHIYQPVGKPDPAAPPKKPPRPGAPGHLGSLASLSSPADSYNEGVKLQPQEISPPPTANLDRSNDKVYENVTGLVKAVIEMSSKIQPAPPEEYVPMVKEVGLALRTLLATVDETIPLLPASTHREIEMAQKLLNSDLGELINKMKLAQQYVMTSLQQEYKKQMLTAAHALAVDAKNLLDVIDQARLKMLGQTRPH

[12] = tested on: Fibrinogen (Alexa647-labelled); experiment: Alexa647-fibrinogen binding to printed small molecules – biochemical, small-molecule microarray, 635/667 nm fluorescence, artefact control for SMM control-protein annotation, profiling panel (AID 1131); settings: fibrinogen-A647 binding fluorescence, higher = more signal;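 further: z-score merges 667 nm fluorescence with per-spot signal-to-noise over triplicate slides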
[13] = target: Follistatin (Homo sapiens) (UniProt P19883); experiment: FST protein binding to printed compounds – biochemical, small-molecule microarray, 635/667 nm fluorescence, primary screen (AID 1132); settings: 635 nm fluorescence, higher = more signal
Sequence of Follistatin (Homo sapiens) (P19883 whole entry, looked up): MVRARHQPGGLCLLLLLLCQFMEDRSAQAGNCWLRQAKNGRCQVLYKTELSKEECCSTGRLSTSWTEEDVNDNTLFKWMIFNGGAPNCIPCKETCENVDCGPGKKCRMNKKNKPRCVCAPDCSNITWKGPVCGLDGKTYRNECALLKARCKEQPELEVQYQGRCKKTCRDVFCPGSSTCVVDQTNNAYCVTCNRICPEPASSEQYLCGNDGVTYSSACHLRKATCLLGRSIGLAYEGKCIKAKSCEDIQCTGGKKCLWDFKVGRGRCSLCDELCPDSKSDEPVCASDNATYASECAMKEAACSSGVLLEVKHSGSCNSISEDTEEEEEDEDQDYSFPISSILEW

[14] = target: Fibroblast growth factor 2 (Homo sapiens) (UniProt P09038); experiment: basic fibroblast growth factor binding to printed compounds – biochemical, small-molecule microarray, 635/667 nm fluorescence, primary screen (AID 1133); settings: FGF2, fluorescence 635/667, higher = more signal
Sequence of Fibroblast growth factor 2 (Homo sapiens) (P09038 whole entry, looked up): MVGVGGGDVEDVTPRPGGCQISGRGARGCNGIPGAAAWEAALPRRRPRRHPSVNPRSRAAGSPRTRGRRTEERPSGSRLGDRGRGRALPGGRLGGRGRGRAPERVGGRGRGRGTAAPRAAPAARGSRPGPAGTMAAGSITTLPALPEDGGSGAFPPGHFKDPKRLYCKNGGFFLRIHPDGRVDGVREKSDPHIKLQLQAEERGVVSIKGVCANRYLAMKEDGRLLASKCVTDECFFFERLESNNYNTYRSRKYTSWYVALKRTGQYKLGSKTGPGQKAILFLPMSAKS

[15] = JC-1 mitochondrial potential readout, lung cancer cells – cell-based, A549, JC-1 fluorescence, basal, 24 h, 100 nL, profiling panel (AID 1138); settings: higher = more signal;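 further: A549 lung adenocarcinoma cells under basal conditions with no added stimulus; test concentration not given here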
Lefty1 = Lefty1 protein binding to printed compounds – biochemical, small-molecule microarray, 635/667 nm fluorescence, primary screen (AID 1139); settings: fluorescence 635/667, higher = more signal
[16] = tested on: wheat germ agglutinin (Triticum aestivum), Alexa647-labelled; experiment: Alexa647-WGA lectin binding to printed small molecules – biochemical, small-molecule microarray, 635/667 nm fluorescence, artefact control for SMM control-protein annotation, profiling panel (AID 1140); settings: WGA-A647 binding, 635 nm fluorescence, higher = more signal;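 further: score merges 667 nm feature emission with signal to noise over triplicate slides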
[17] = target: Luciferin 4-monooxygenase (Photinus pyralis) (UniProt P08659); experiment: inhibition of purified Photinus pyralis luciferase – biochemical, luminescence, purified enzyme, 2006 set, primary screen (AID 1141); settings: purified firefly luciferase, SteadyGlo luminescence, 30 min; higher = more signal, called active from +8 up or from −8 down;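 further: cell-free assay with purified firefly luciferase at 100 ng per well in PBS; test concentration not given here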
Sequence of Luciferin 4-monooxygenase (Photinus pyralis) (P08659 whole entry, looked up): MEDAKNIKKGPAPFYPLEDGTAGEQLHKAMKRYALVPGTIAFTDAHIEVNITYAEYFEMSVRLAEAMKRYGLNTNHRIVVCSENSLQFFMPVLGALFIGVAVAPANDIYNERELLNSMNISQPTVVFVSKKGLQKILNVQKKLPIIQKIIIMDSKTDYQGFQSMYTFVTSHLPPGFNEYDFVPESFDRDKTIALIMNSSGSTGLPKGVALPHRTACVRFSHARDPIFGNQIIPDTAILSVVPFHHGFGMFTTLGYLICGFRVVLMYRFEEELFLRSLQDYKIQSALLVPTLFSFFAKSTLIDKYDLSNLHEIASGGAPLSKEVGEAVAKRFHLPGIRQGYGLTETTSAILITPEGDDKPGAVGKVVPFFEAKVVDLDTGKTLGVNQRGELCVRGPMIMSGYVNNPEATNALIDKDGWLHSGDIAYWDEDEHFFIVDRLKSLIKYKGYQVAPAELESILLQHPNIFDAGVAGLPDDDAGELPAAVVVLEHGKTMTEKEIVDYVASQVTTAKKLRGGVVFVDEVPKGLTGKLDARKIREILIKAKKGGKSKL

| Structure (SMILES) | composite z-score (Albumin (Bos taurus)) | composite Z-score [1] | composite z-score [2] | composite z-score [3] | composite z-score [4] | composite z-score [5] | composite z-score [6] | composite z-score (Sam68 (KHDRBS1)) | composite z-score [7] | composite z-score [8] | composite z-score [9] | composite z-score [10] | composite z-score [11] | composite z-score [12] | composite z-score [13] | composite z-score [14] | z-score [15] | composite z-score (Lefty1) | composite z-score [16] | z-score [17] |
| --- | --- | --- | --- | --- | --- | --- | --- | --- | --- | --- | --- | --- | --- | --- | --- | --- | --- | --- | --- | --- |
| CCCCCN1CC=CC23O[C@@H]4/C=C\CCC(C)OC(=O)C4[C@H]2C(=O)N(CCO)[C@@H]3C1=O (stereo not given in full) | -1.09 | 0.547 (inactive) | -0.28 | -0.172 | 0.905 | 0.663 | 0.0877 | -0.106 | -1.79 | -0.773 | 1.31 | -0.85 | -0.081 | -2.44 | -0.869 | -1.2 | 0.33 | -0.853 | -0.564 | -0.967 (inactive) |
| C=C(COC)C(=O)CC[C@H](OC(=O)c1ccccc1-c1ccccc1C(=O)O)c1ccccc1OCCO | -0.714 | 1.42 (inactive) | -0.0881 | -0.126 | 0.59 | 0.125 | 0.283 | 0.452 | -0.0006 | 0.7 | -0.307 | 0.536 | -0.203 | -0.591 | 0.905 | 0.855 | 0.904 | 0.655 | -0.179 | -3.05 (inactive) |
| C[N+](C)(C)CCCCNC(=O)[C@@H]1C[C@@H]2C(=O)NCC(=O)N2[C@@H]1c1cccc(OCCO)c1 | -0.656 | 0.617 (inactive) | 0.0297 | -0.19 | 0.434 | 2.15 | 1.27 | 0.781 | 1.29 | 1.14 | 2.59 | 1.15 | -0.421 | 0.78 | 1.49 | 1.94 | 1.87 | 1.6 | 1.02 | -1.9 (inactive) |
| O=C(O)[C@H]1C[C@H]2C(=O)N[C@@H](Cc3ccccc3)C(=O)N2[C@H]1c1ccc(O)cc1 | -0.728 | 1.09 (inactive) | -0.0918 | -0.0415 | 0.659 | 1.88 | 0.414 | 1.08 | -0.372 | 0.956 | 1.19 | -0.514 | 0.171 | -0.0232 | 1.26 | 0.677 | 1.2 | 0.438 | 0.302 | -1.3 (inactive) |
| C[N+](C)(C)CCCC[C@@H]1NC(=O)[C@H]2C[C@@H](C(=O)NCCCCCN)[C@@H](c3cccc(OCCO)c3)N2C1=O | 0.913 | 0.268 (inactive) | 0.23 | -0.0633 | 0.801 | 2.41 | 1.34 | 0.965 | -0.0742 | 1.13 | 2.45 | 1.07 | 0.535 | 0.789 | 1.19 | 0.327 | -0.102 | 0.17 | 1.1 | -0.714 (inactive) |
| CC(C)C(=C=CC[C@@H](O)c1ccc(CO)o1)CCO | -0.596 | 1.71 (inactive) | -0.0984 | -0.11 | 0.795 | 0.57 | -0.0333 | 0.541 | 0.107 | 0.349 | 0.635 | -0.356 | -0.7 | 0.401 | 0.987 | 1.05 | 1.86 | 0.759 | 0.308 | -2.15 (inactive) |
| Cc1ccc(N2C(=O)c3ccccc3[C@](C)(C(=O)NCC(F)(F)F)[C@@H]2c2ccc(CO)cc2)nc1 | -1.6 | -0.326 (inactive) | -0.403 | -0.177 | 0.869 | -0.552 | 0.0759 | -1.78 | -1.8 | -1.26 | -1.32 | -1.22 | -0.637 | -1.94 | -1.6 | -0.986 | -0.2 | -2.1 | -0.188 | -0.679 (inactive) |
| C=CCC(OC(C)=O)[C@@H]1[C@@H](N(Cc2cccc3ccccc23)C(=O)Cc2ccc(OC)cc2)c2cc(OCCCO)ccc2N1C(=O)Cc1ccc(OC)cc1 (stereo not given in full) | 0.73 | -0.199 (inactive) | -0.0373 | -0.104 | 0.207 | 0.624 | 0.163 | 0.0025 | 0.0487 | -0.532 | -0.28 | -0.418 | -0.238 | 0.849 | 0.148 | -0.0722 | 0.537 | -0.392 | 0.349 | -0.369 (inactive) |
| CC(CO)N1C(=O)[C@@H]2C3C(=O)OCCC/C=C\[C@H]3OC23C=CCN(Cc2ccccc2)C(=O)[C@@H]13 (stereo not given in full) | -0.656 | -0.427 (inactive) | -0.189 | -0.177 | 0.866 | -0.255 | -0.285 | -0.164 | -1.64 | -2.2 | -1.18 | -1.47 | -0.55 | -1.52 | -0.742 | -0.426 | 0.935 | -0.532 | -1.54 | -1.56 (inactive) |
